89 compounds from PubChem BioAssay AID488895 (Broad Institute, 2010) can be followed below.

Each structure is given as a SMILES string. Several values for one entry are separate records, joined by “and”; a condition that tells them apart may be missing. Equal values may be shown once. Out of some 340,000 compounds screened, about 120 (0.035%) were called active.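 The calls were made as follows: active = mean replicate inhibition at least 50% and at least half of replicates individually reaching 50%; inconclusive = only one of the two criteria met; inactive = neither criterion met.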 What follows is part of a selection rich in actives, with near analogues and random picks from the rest.

This experiment is described as follows: blockers of twin-arginine translocation in E. coli – MC4100, TorA-mCherry reporter, fluorescence, single point, primary screen (AID 488895).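 Also: exported cargo escapes ClpAP degradation while cytoplasmic cargo is degraded and loses fluorescence; 0% = median of neutral control wells and 100% = median of NaSCN control wells.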 The conditions noted are these: E. coli MC4100 TorA-mCherry Tat export, at 10 µM, stronger effect = higher value.
Consider `Cc1cc(C)cc(C(=O)N2CCN=C2SCc2ccc([N+](=O)[O-])cc2)c1`, for which the inhibition (usually the relative decrease from the control value, in per cent) is 7.58% (inactive).
The same measure for `CC1CCCN(C(=O)c2ccc3c(c2)C(=O)N(CCC2=CCCCC2)C3=O)C1` (centres undefined): 5.37% (inactive).
The same measure for `Cc1ccc(NC(=S)N(CCN(C)C)Cc2cccs2)cc1C`: -0.631% (inactive); for `Cc1ccc(NC(=O)CN(C)C(=O)c2ccc(Cl)c(S(=O)(=O)NCc3ccco3)c2)cc1`: -9.55% (inactive).
Take `Cn1c(=O)c(C(=O)Nc2ncccn2)c(O)c2ccccc21`: the inhibition is -0.24% (inactive).
Take `NC(=O)CCC(NS(=O)(=O)c1ccc(Cl)cc1)C(=O)NCc1ccccc1Cl` (centres undefined): the inhibition is -7.83% (inactive).
The same measure for `CC(C)(C)c1ccc(/C=C/C(=O)NC2CCS(=O)(=O)C2)cc1` (centres undefined): 0.013% (inactive); for `COc1ccccc1NC(=O)COC(=O)Cc1ccc(S(=O)(=O)N2CCCCC2)s1`: -5.48% (inactive); for `O=C(O)CCCn1cc(NC(=O)COc2cccc(Cl)c2)cn1`: -4.8% (inactive).
The same measure for `COC(=O)c1cc(NC(=O)CC2C(=O)NCCN2C(=O)c2ccc(F)cc2)cc(C(=O)OC)c1` (centres undefined): -6.39% (inactive).
As to `CC(=O)N1CCN(CC(c2ccccc2)c2ccccc2)CC1`, the inhibition is -7.44% (inactive).
Consider `CCCn1c(SCC(=O)c2ccc3c(c2)OCCO3)nnc1C(C)C`, for which the inhibition is 1.9% (inactive).
`O=C(O)CCc1nc2cc(Cl)ccc2n(Cc2ccccc2)c1=O`: the inhibition was 3.23% (inactive).
With `CC[C@]12c3[nH]c4cc(CCC(=O)N(C)C)ccc4c3CCN1C(=O)[C@@H](CC(=O)NCCCN(C)C)C[C@@H]2C(=O)N1CCN(C(=O)c2ccco2)CC1`, the inhibition was -1.81% (inactive).
The same measure for `COc1ccc(C(=O)NCc2ccccc2C)cc1S(=O)(=O)NC1CCCC1`: -5.16% (inactive).
The same measure for `COc1ccc(C2NCCCC2c2ccccc2)cc1` (centres undefined): 0.669% (inactive); for `COc1ccc(N2CC(C(=O)NCCN3C(=O)S/C(=C\c4cccnc4)C3=O)CC2=O)c(OC)c1` (centres undefined): -1.64% (inactive); for `CCN(CCn1cccn1)Cc1nc(-c2ccc(C(=O)OC)cc2)no1`: 0.0185% (inactive).
As for `CC(N)C12CC3CC(CC(O)(C3)C1)C2` (centres undefined), the inhibition is -2.5% (inactive).
The same measure for `CCN1CCN(C(=O)N[C@@H](C(=O)N[C@@H]2C(=O)N3C(C(=O)O)=C(CSc4nnnn4C)CS[C@H]23)c2ccc(O)cc2)C(=O)C1=O`: -0.914% (inactive); for `O=P(O)(CP(=O)(c1ccccc1)c1ccccc1)c1ccccc1O`: -10.9% (inactive); for `CCC(C)NC(=O)C1c2ccccc2C(=O)N1Cc1ccccc1` (centres undefined): -2.59% (inactive).
Consider `NS(=O)(=O)c1cc(C(=O)OCC(=O)NNC(=O)c2ccccc2)ccc1Cl`, for which the inhibition was -3.95% (inactive).
`CC(C)CN(CC(C)C)C(=O)CN1c2cccc3cccc(c23)S1(=O)=O`: the inhibition was 0.144% (inactive).
`COCCNc1nnc(SCC(=O)NNC(=O)c2ccco2)s1`: the inhibition is 3.66% (inactive).
`COc1ccc(C(=O)O)cc1S(=O)(=O)NC1CCN(Cc2ccccc2)CC1`: the inhibition is -6.45% (inactive).
Consider `Cc1ccc(Cl)cc1NC(=O)COC(=O)C1CCCCC1`, for which the inhibition was 6.67% (inactive).
The same measure for `COC(=O)c1c(C(=O)OC)c(-c2cccc(C)c2)n2c1CS(=O)C2` (centres undefined): 4.25% (inactive).
For `CN1CC(=O)N=C1N`, the inhibition is -7.3% (inactive) and -13.2% (inactive).
The same measure for `Cc1oc2cc3oc(=O)ccc3cc2c1C`: -9.08% (inactive); for `COc1cc(NS(=O)(=O)c2ccc(NC(=O)c3ccc([N+](=O)[O-])cc3)cc2)ncn1`: -6.48% (inactive); for `COCCCNC(=O)C1CC(=O)N(CCc2ccc(F)cc2)C1` (centres undefined): 3.6% (inactive).
The same measure for `Cn1c(SCC(=O)N2CCCC2)nnc1-c1ccc2c(c1)OCO2`: -0.749% (inactive); for `CC(C)[C@H](NC(=O)N1CCn2c1nc1ccccc12)C(=O)NC1CC1`: 3.55% (inactive).
The same measure for `COc1ccc(CNC(=O)C(NS(=O)(=O)c2cccc3nsnc23)C(C)C)cc1` (centres undefined): -12.3% (inactive).
Take `COc1ccc(Cl)cc1NC(=O)CN(C)C(=O)c1ccc2n[nH]nc2c1`: the inhibition is -3.85% (inactive).
For the compound `Cn1c(SCC(=O)NC2CCCCC2)nnc1-c1cc2ccccc2o1`, the inhibition is 1.56% (inactive).
The same measure for `COCCCn1c(SCc2cccc(OC)c2)nc2cc(OC)c(OC)cc2c1=N`: 8.62% (inactive).
The same measure for `CC1CCCCC1NC(=O)Cn1c(=O)cnc2ccccc21` (centres undefined): 2.53% (inactive).
The same measure for `O=C1OCC2=C1C(c1ccc(Cl)cc1)c1cc3c(cc1O2)OCO3` (centres undefined): 2.92% (inactive); for `COCCNc1nc(N)c([N+](=O)[O-])c(NCCO)n1`: -3.96% (inactive).
Regarding `O=S(=O)(c1ccc(F)cc1)n1ccc(-c2cnc(-c3ccccc3)s2)n1`, the inhibition was 1.96% (inactive).
The same measure for `O=C(NCc1ccco1)c1ccc(NS(=O)(=O)c2cccc([N+](=O)[O-])c2)cc1`: -12.7% (inactive).
The same measure for `COc1c(N2CCN(C(=S)Nc3ccccc3F)C(C)C2)c(F)cc2c(=O)c(C(=O)O)cn(C3CC3)c12` (centres undefined): 91.3% (active); for `O=C(O)c1ccccc1OCc1ccccc1Cl`: -2.88% (inactive).
The same measure for `O=C(/C=C/Nc1ccc(S(=O)(=O)Nc2cnc3ccccc3n2)cc1)c1cccnc1`: -0.716% (inactive).
Regarding `NC(=O)C1(N2CCCCC2)CCN(C(=O)c2ccc(C#Cc3ccccc3)o2)CC1`, the inhibition is -3.45% (inactive).
The same measure for `COc1cccc(CCNC(=O)COc2cccc3c2OC(C)(C)C3)c1`: -3.07% (inactive); for `CCN(C(=O)c1cc([N+](=O)[O-])ccc1NCc1cccnc1)c1ccccc1`: -1.18% (inactive); for `CCn1cc(C(=O)NCCO)c(=O)c2cc(F)c(N3CCN(C)CC3)cc21`: 81.4% (active).
The same measure for `Cc1noc(C)c1COc1cccc(C(=O)Nc2cccnc2)c1`: 11.3% (inactive); for `O=C(CNC(=O)OCc1ccccc1)NC1CCCCNC1=O` (centres undefined): 10.8% (inactive); for `CC1(C)CC(=O)C(CC(=O)N2CCC(Cc3ccccc3)CC2)C(=O)C1`: 3.6% (inactive).
The same measure for `COc1ccc2c3c1O[C@H]1C[C@@H](O)C=C[C@@]31CCN(C)C2`: -6.89% (inactive); for `Cc1cc(S(=O)(=O)NCc2ccccn2)c(Cl)cc1Cl`: -16.8% (inactive); for `N#Cc1nc(N)nc(N(c2ccccc2)c2ccccc2)n1`: -1.07% (inactive).
As to `C=C1c2c(Cl)ccc(O)c2C(O)=C2C(=O)[C@]3(O)C(O)=C(C(N)=O)C(=O)[C@@H](N(C)C)[C@@H]3[C@@H](O)C12` (some centres undefined), the inhibition was 28.9% (inactive).
The same measure for `O=C(CCc1nnc2ccc(NCc3ccccc3Cl)nn12)NCC1CCN(C2CCCC2)C1` (centres undefined): 1.11% (inactive); for `COc1cccc(-c2ccc(SCC(=O)N3CCN(c4ccccc4)CC3)nn2)c1`: 2.75% (inactive); for `CC(CCN1CCN=C1N(C)C)c1ccccc1` (centres undefined): 1.28% (inactive).
The same measure for `CC(C)C(=O)Nc1ccc2c(c1)oc1ccccc12`: -2.62% (inactive).
The same measure for `CCc1nnc(NS(=O)(=O)c2ccc(NC(=S)NC(=O)/C=C/c3cccs3)cc2)s1`: 3.92% (inactive); for `CCCn1c(C)cc(/C=C(\C#N)C(=O)OCC(=O)N(C)c2c(N)n(Cc3ccccc3)c(=O)[nH]c2=O)c1C`: 11% (inactive); for `Cc1nn(C)c(Oc2ccc(Cl)cc2)c1C=O`: -0.515% (inactive).
Consider `C[n+]1ccccc1C1CCCC/C1=N\Nc1ccc([N+](=O)[O-])cc1[N+](=O)[O-]` (centres undefined), for which the inhibition was -6.35% (inactive).
The same measure for `CCc1ccccc1N1C(=O)C2C3CC(=O)C(c4ccccc43)C2C1=O` (centres undefined): -1.63% (inactive); for `COCCCNC(=O)CCc1nc2cccnc2n1Cc1ccc(OC)cc1`: 5.25% (inactive); for `CN(CC1CCCO1)S(=O)(=O)c1ccc(C(=O)Nc2ccc([N+](=O)[O-])cc2)cc1` (centres undefined): -6.82% (inactive).
The same measure for `C=CCN(CC=C)CCOc1ccccc1[N+](=O)[O-]`: -4.39% (inactive).
The same measure for `Oc1ccccc1-c1cc(-c2ccc(Cl)cc2)n[nH]1`: -12.8% (inactive).
For the compound `Cc1ccc(CSCC2Nc3ccc(C(=O)N4CCN(c5ccc(F)cc5)CC4)cc3NC2=O)cc1` (centres undefined), the inhibition was -4.6% (inactive).
The same measure for `COC(CCN(C)C)(c1ccccc1)c1ccccc1`: -2.82% (inactive).
Consider `C=CCn1c(SCc2c(C(=O)OC)sc(N)c2C(=O)OC)nnc1-c1ccc(Cl)cc1`, for which the inhibition was 0.305% (inactive).
The same measure for `Cc1noc(C)c1CCC(=O)O`: 1.5% (inactive); for `CC1Sc2ccc(C(=O)NCc3ccccc3Cl)cc2NC1=O` (centres undefined): -5.09% (inactive).
The same measure for `CC1(C)C(=O)CCC2(C)C1=CCC1C2C(=O)CC2(C)C1CCC2(O)C(=O)CO` (centres undefined): -1.57% (inactive); for `COc1ccccc1CNS(=O)(=O)c1c(C)[nH]c(C)c1C(=O)N1CCCCC1`: -2.57% (inactive).
The same measure for `C=CCSC(CC)(CC)C(N)=O`: -4.28% (inactive).
Consider `O=C1CCC/C(=N\NC(=O)NC2CCCCC2)C1`, for which the inhibition was 4.42% (inactive).
For the compound `CCN(CC)c1ccc(C(=O)c2cnc(/N=C/N(C)C)s2)cc1`, the inhibition is 12.9% (inactive).
The same measure for `O=S1(=O)CCO[C@H]2Cc3ccccc3[C@H]2N1Cc1ccccc1`: -48.1% (inactive); for `COc1ccc(NC(=O)c2cc([N+](=O)[O-])ccc2NC(=O)CNC2CCCCC2C)c(OC)c1` (centres undefined): 3.4% (inactive).
The same measure for `CC1CN(C(=S)Nc2ccccc2F)CC(C)O1` (centres undefined): 6.69% (inactive).
In the case of `CCn1c(SCC(=O)c2ccc(Cl)s2)nnc1-c1cccs1`, the inhibition was -0.241% (inactive).
On to `O=C(NC(C(=O)NCCN1CCOCC1)C12CC3CC(CC(C3)C1)C2)C1CCCCC1` (centres undefined), for which the inhibition was 6.49% (inactive).
In the case of `O=C(c1cn(-c2ccccc2)nc1-c1cccnc1)N1CCN(S(=O)(=O)c2ccccc2F)CC1`, the inhibition was 7.82% (inactive).
The same measure for `COc1ccc(N(CC(=O)NCc2ccc(F)cc2)C(=O)CCC(=O)Nc2nccs2)cc1`: 2.29% (inactive).
The same measure for `COc1cc(C(=O)N2CCN(C/C=C/c3ccccc3)CC2)cc(OC)c1C`: 6.19% (inactive); for `O=C(COc1coc(CN2CCN(c3ccccc3)CC2)cc1=O)N1CCc2ccccc21`: -5.1% (inactive).
